Screening data: PubChem BioAssay, National Center for Advancing Translational Sciences (NCATS)
A selection: hits, their analogues and other compounds. The true share with any hit is near 3.3%.
Sm TGR block: qHTS Assay for the Inhibitors of Schistosoma Mansoni Peroxiredoxins | Schistosoma mansoni thioredoxin glutathione reductase (TGR), Q962Y6 | purified TGR, DTNB reduction, TNB absorbance 405 nm | Potency, µM (doses to about 114 µM), usual class: inhibitors | 3% of 360,000 active | AID 485364, 2010; further: nearly all actives have a fitted effect of over 60% in size
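First, TGR (20 nM dispensed) and NADPH were mixed with compound. Second, a 15 min room-temperature incubation followed. Third, further NADPH and then DTNB were added to start the reaction. Finally, TNB absorbance was monitored kinetically.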
Giardia FBPA inh: qHTS Assay for Inhibitors of Fructose-1,6-bisphosphate Aldolase from Giardia Lamblia. A8B2U2. purified Giardia FBPA. Potency, µM (top dose mostly 59.6 µM), most hits filed as inhibitors. 0.71% of 290,000 active; further: nearly all actives have a fitted effect of over 55% in size
Target sequence (A8B2U2 whole entry, looked up): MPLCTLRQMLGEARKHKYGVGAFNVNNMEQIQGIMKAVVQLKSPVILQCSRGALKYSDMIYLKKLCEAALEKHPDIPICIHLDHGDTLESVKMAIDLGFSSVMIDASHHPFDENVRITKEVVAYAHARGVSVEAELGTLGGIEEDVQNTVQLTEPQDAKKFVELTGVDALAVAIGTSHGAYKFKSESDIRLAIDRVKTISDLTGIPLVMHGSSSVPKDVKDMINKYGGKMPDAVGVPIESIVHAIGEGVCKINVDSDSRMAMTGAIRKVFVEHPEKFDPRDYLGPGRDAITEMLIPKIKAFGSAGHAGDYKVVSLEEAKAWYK
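40 nM FBPA preincubated 10 min at RT with compound (up to 57.5 uM final), then substrate plus GAPDH/TPI/NAD/arsenate coupling and diaphorase/resazurin added. Fluorescence read after 20 min at RT, 525/598 nm.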
RE007 growth inh: qHTS Assay for Inhibitors of the HIV-1 protein Vpr | S. pombe RE007 Vpr strain, BacTiter-Glo ATP luminescence, 24 h | Potency, µM (titrated, usually from 92.2 µM), usual class: inhibitors | 0.21% of 360,000 active | AID 651644, 2012; active means well fitted falling curve with a large enough effect; inconclusive means small, poorly fitted or top-dose-only effect; inactive means no such curve, though single readings can be large or run the other way; further: nearly all actives have a fitted effect of over 50% in size
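Fission yeast RE007 carrying one integrated HIV-1 vpr copy, seeded at OD 0.01 in PMG+AL medium with 23 nL pinned compound. Grown 24 h at 30 degrees; viability read by BacTiter-Glo luminescence after 5 min.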
Tb PYK inh: qHTS of Trypanosoma Brucei Inhibitors. pyruvate kinase (Trypanosoma brucei), Q57TT1. TbPYK enzyme, Kinase-Glo Plus ATP luminescence, 45 min. Potency, µM (titrated, usually from 76.8 µM), actives largely listed as inhibitors. 0.12% of 410,000 active. AID 624173, 2012; further: nearly all actives have a fitted effect of over 50% in size
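ADP (130 uM final) triggers the TbPYK reaction after compound addition; incubation is 45 min at room temperature. Kinase-Glo Plus is then added and luminescence imaged. Normalized data are fitted to concentration-effect curves.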
LmPK inhibitor: qHTS Assay for Inhibitors of Leishmania Mexicana Pyruvate Kinase (LmPK) | Potency, µM (highest dose often 57.5 µM), most hits filed as inhibitors | Q27686 | purified LmPK, Kinase-Glo ATP luminescence, 1 h | AID 1721, 2009 | 0.37% of 290,000 active
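Purified LmPK (0.1 nM) with 0.5 mM PEP and 0.1 mM ADP in imidazole buffer pH 7.2 with MgCl2/KCl, 1 h at room temperature. ATP formed was read by luciferase luminescence and normalized to no-enzyme and uninhibited controls.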
Each line names hits and unclear results; the compound was inactive in the other large screens. Unless noted, the call rests on the fitted dose curve; in most records, active means well fitted curve in the direction sought with a large enough effect; inconclusive means small, poorly fitted or top-dose-only effect, or another doubt; inactive means no such curve, though single readings can be large; an effect the other way counts as inactive or inconclusive.

Cc1ccc(SC(CC(=O)c2ccc(F)cc2)C(=O)O)cc1 (configuration not stated)	Sm TGR block 0.5µM, RE007 growth inh inconclusive
COCCCNC(=S)Nc1ccc(C)cc1[N+](=O)[O-]	Sm TGR block 45µM
COc1cccc(CN2CCN(Cc3ccc(C)o3)CC2CCO)c1 (configuration not stated)	Sm TGR block 35µM
CN(C)c1ccc(NC(=O)CN2CCN(c3ccc(F)cc3)CC2)cc1	none
O=C1NC(=O)N(Cc2ccccc2Cl)C(=O)/C1=C/N1CCOCC1	Sm TGR block 3.5µM
CCOc1cc(/C=C2\N=C3CCCCCN3C2=O)ccc1O	Sm TGR block inconclusive
CC(=O)c1sc(NC(=O)C=C(C)C)nc1C	LmPK inhibitor inconclusive
COc1ccc(NC(=S)NC(=O)/C=C/c2ccco2)c(OC)c1	Sm TGR block inconclusive
CCOc1ccccc1NC(=O)CSc1nnc(-c2ccco2)n1Cc1ccco1	Sm TGR block 50µM
CC(=O)Nc1cccc(NC(=O)c2ccc(S(=O)(=O)NCc3ccco3)cc2)c1	none (no result: Sm TGR block, Giardia FBPA inh, LmPK inhibitor)
CCC1=NN2C(=N)/C(=C/c3ccc(OS(=O)(=O)c4ccccc4)cc3)C(=O)N=C2S1	none
N#C/C(=C/c1ccc(N2CCCCC2)o1)c1cccc(F)c1	Sm TGR block 2.5µM, Giardia FBPA inh inconclusive
CCOn1c(=O)c(-c2ccc(OC)cc2)[n+]([O-])c2ccccc21	none
Cc1ccccc1C(=O)N(Cc1nc(-c2ccc(Cl)cc2)no1)C(C)C	none (no result: Giardia FBPA inh, RE007 growth inh, LmPK inhibitor)
COc1ccccc1-c1nnc(SCC(=O)Nc2oc(C)c3c(C)n[nH]c(=O)c23)n1C	none (no result: Giardia FBPA inh, LmPK inhibitor)
Oc1cccc(N2Cc3ccccc3C2)c1	Sm TGR block 10µM
COc1cc(CN2CCN(C(=O)c3cccc4ccccc34)CC2)cc(OC)c1OC	Giardia FBPA inh inconclusive
Cc1cc(NS(=O)(=O)c2ccc(NC(=S)NC(=O)c3ccc(Br)cc3)cc2)no1	Sm TGR block 50µM
COCCNC(=O)/C(C#N)=C/c1ccc(O)cc1	RE007 growth inh inconclusive, Tb PYK inh inconclusive, LmPK inhibitor 13µM
CCN(CC)c1ccc2c(c1)oc(=O)c1c(Cl)cc(=O)oc12	Sm TGR block 6.3µM
N#Cc1c(N)nc(SCc2ccccc2)c(C#N)c1-c1ccco1	Sm TGR block 50.1µM
CC(C)Cn1c(Cc2ccccc2)n[nH]c1=S	Tb PYK inh inconclusive, LmPK inhibitor 11µM
O=C1CSC(=S)N1/N=C/c1c(F)cccc1F	Sm TGR block 8.9µM
O=C(Cn1nnc(-c2ccccc2F)n1)NCc1ccco1	Sm TGR block 45µM
COc1cccc(C(c2sc3nc(C)nn3c2O)N2CCC3(CC2)OCCO3)c1 (configuration not stated)	none
Cc1oc(-c2ccc3ccccc3c2)nc1CN(C)C(C)c1ccncn1 (configuration not stated)	Sm TGR block 50µM
O=C(COc1ccc(S(=O)(=O)N2CCCCC2)cc1)N1CCN(Cc2ccccc2)CC1	Sm TGR block 28µM
O=C(O)Cc1ccc(NC(=S)Nc2cccc(Cl)c2Cl)cc1	Sm TGR block inconclusive
CSc1nc(C)cc(SCC(=O)Nc2ccc(Cl)cc2Cl)n1	none
O=C(N/C(=C\c1ccccc1)C(=O)N1CCOCC1)c1cccc(Br)c1	none
CCOc1ccc(/C=C/C2=CC(C)(C)NC(=S)N2)cc1	Sm TGR block 8.9µM
Cc1c(Cl)cccc1NC(CC(=O)c1ccccc1)C(=O)O (configuration not stated)	Sm TGR block 1µM, Tb PYK inh inconclusive
COCCn1nnnc1C(c1ccccc1OC)N1CCN(c2ccccc2)CC1 (configuration not stated)	none
Cc1noc(C)c1C(=O)NC(Cc1c[nH]c2ccccc12)C(=O)O (configuration not stated)	none (no result: Sm TGR block, Giardia FBPA inh, LmPK inhibitor)
O=[N+]([O-])c1ccc(Cl)c(NC2=NCCCCC2)c1	none
NC(=O)c1ccccc1N/C=C/C(=O)c1cccs1	RE007 growth inh inconclusive, LmPK inhibitor 16µM
O=C(CCS(=O)(=O)c1ccc(Br)cc1)Nc1ccc2c(c1)OCO2	Sm TGR block 40µM
OCC(CO)(CO)N=Cc1c(O)ccc2ccccc12	Giardia FBPA inh inconclusive, RE007 growth inh inconclusive
Cc1cc2c(cc1NS(=O)(=O)c1ccc(F)cc1)n(C)c(=O)c(=O)n2C	none (no result: Giardia FBPA inh, RE007 growth inh, LmPK inhibitor)
CCNC(=O)C12CCC(C)(C(=O)C1Br)C2(C)C (configuration not stated)	none
Cc1ccc(NC(=O)CCS(=O)(=O)c2ccc(Br)cc2)nc1	Sm TGR block 16µM, Tb PYK inh inconclusive
CC(C)(C)OC(=O)N[C@@H](Cc1ccccc1)c1nnc(S(=O)(=O)Cc2ccccc2)o1	Sm TGR block 0.63µM (no result: RE007 growth inh, Tb PYK inh)
O=C(O)CSc1cc(NS(=O)(=O)c2cccc([N+](=O)[O-])c2)c2ccccc2c1O	Sm TGR block 1.8µM, Giardia FBPA inh 2.5µM, Tb PYK inh inconclusive, LmPK inhibitor 14µM
Cn1cc(CN2CCN(CC(C)(C)C)C(CCO)C2)c2ccccc21 (configuration not stated)	none
Cc1ccccc1NC(=O)c1nc2nccc(C)n2n1	LmPK inhibitor inconclusive (no result: RE007 growth inh, Tb PYK inh)
COc1ccc(-c2cc(-c3ccc(C)cc3)nc3c2COc2ccccc2-3)cc1	none (no result: Giardia FBPA inh, RE007 growth inh, LmPK inhibitor)
O=C(c1ccc(N2CCCCC2)c([N+](=O)[O-])c1)N1CCN(c2ccccn2)CC1	none
C#Cc1ccc([C@@H]2C=C(C(=O)O)O[C@H](OCc3ccc(CO)cc3)C2)cc1	Sm TGR block 35µM
C/C(=N\Nc1ncc(Cl)cc1Cl)c1ccccn1	RE007 growth inh 22µM, LmPK inhibitor inconclusive
O=C1C2C3C=CC(C4CC34)C2C(=O)N1c1ccc2c(c1)OCO2 (configuration not stated)	Sm TGR block 45µM
CN(Cc1ccccc1)C(=C(Cl)Cl)/C(=C1/NCCN1C)[N+](=O)[O-]	LmPK inhibitor inconclusive
Cc1cc(SCC(=O)NCc2ccccc2)nc(=O)[nH]1	none (no result: Giardia FBPA inh, RE007 growth inh, LmPK inhibitor)
Cc1ccc(Nc2nc(N)nc(CCl)n2)cc1	Sm TGR block 11µM
Cc1cc(C)c(S(=O)(=O)N2CCCCC2C(=O)O)c(C)c1 (configuration not stated)	none
O=C(Nc1ccccc1)c1ccc(-c2ccc([N+](=O)[O-])cc2)o1	Sm TGR block 3.55µM
COc1cccc(/C=N/N2C(=O)CSC2=S)c1O	Sm TGR block 5.6µM, Tb PYK inh inconclusive
Cc1ccc(C)n1-c1ccc(C(=O)Nc2ccccc2F)cc1	Sm TGR block 50µM
COc1ccc(C(=O)Nc2ccc(S(=O)(=O)NCc3ccco3)cc2)cc1OC	none
NS(=O)(=O)c1ccc(NC(=S)Nc2ccc(C(=O)N3CCCCC3)cc2)cc1	Sm TGR block 45µM
CC1CCC(NCC(O)c2ccccc2)CC1 (configuration not stated)	none
O=C(Nc1ccccc1[N+](=O)[O-])c1cc(S(=O)(=O)Nc2ccccn2)ccc1Cl	none
O=C(O)CCC(=O)c1ccc(-c2ccccc2)cc1	none
CCOc1ccccc1N1C(=O)CC(N(O)c2ccccc2)C1=O (configuration not stated)	Sm TGR block inconclusive
CN(C(=O)CC1C(=O)NCCN1Cc1c(F)cccc1Cl)C1CCOCC1 (configuration not stated)	Sm TGR block 50µM, Giardia FBPA inh inconclusive
O=C(O)C1CCN(S(=O)(=O)c2ccc3c(c2)OCCCO3)CC1	none
